Experimental data from PubChem BioAssay (NCATS).
Results filed as inconclusive are left out. Entries that show only a call come without a potency. Calls of active or inactive are those of the source. The call rests on the fitted dose curve; in most records, active means well fitted cell-killing curve with a large enough effect; inconclusive means small, poorly fitted or top-dose-only effect, or effect the other way; inactive means flat fitted curve, though single readings scatter. Where a SMILES comes first, the peptide text is derived from it. Bridges are numbered along the chain shown (N, C = ends). [ ]: non-standard residue; d: D form. The star is where a group is joined. X1 = CCC(C)C(N)C1=NC(C(=O)*)CS1; dOrn = NCCC[C@@H](N)C(=O)O

These compounds were tested on Es-2 (assay: Primary qHTS to identify gynecologic anti-cancer compounds using libraries of approved drugs and bioactive compounds (AID 1345084; further: nearly all actives have a fitted effect of over 55% in size)). Conditions: Gynecologic cancer cell panel viability, ATPlite luminescence, 48 h; series mostly up to 57.5 µM.
Procedure, shortened: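 Luminescence from the ATPlite ATP-monitoring reagent indicates viable cell number; lower signal means cytotoxicity. Cells received compound 16 h after seeding and were exposed for 48 h across five concentrations.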

Row | SMILES | Potency | activity change, negative = cytotoxicity
1 | OC[C@H]1O[C@@H](OC(CCCCc2ccc(O)cc2)CCc2ccc(O)cc2)[C@H](O[C@@H]2OC[C@](O)(CO)[C@H]2O)[C@@H](O)[C@@H]1O (stereo not given in full) | inactive | 
2 | C=C(C)[C@H]1C[C@@H](O)C(=C)CC[C@@H](O)C(=C)[C@@H](O)C1 | inactive | 
3 | CN1C(=O)c2ccccc2NC(=O)[C@]12O[C@@H]2c1cccc(O)c1 | inactive | 
4 | C=C1C(=O)O[C@H]2[C@H]1[C@@H](OC(=O)C(C)CO)C[C@@]1(C)[C@H](O)CCC(=O)[C@H]21 (stereo not given in full) | inactive | 
5 | N[C@@H](CC(=O)N1CCn2c(nnc2C(F)(F)F)C1)Cc1[nH]nc2c(F)c(F)ccc12 | inactive | 
6 | CC1=CC(=O)CC(C)(C)C1(O)CCC(C)O (stereo not given) | inactive | 
7 | O=C(O)Cc1nn(Cc2nc3cc(C(F)(F)F)ccc3s2)c(=O)c2nccnc12 | inactive | 
8 | CCOC(=O)[C@H](CCc1ccccc1)CC1(C(=O)N[C@H]2CCc3ccccc3N(CC(=O)O)C2=O)CCCC1 | inactive | 
9 | COc1cc(/C=C/C(=O)OC2[C@H](O)CC(O)(C(=O)O)C[C@H]2O)ccc1O (stereo not given in full) | inactive | 
10 | Cn1ccnc1CCOC(c1cc2nccc(C(=O)O)c2[nH]1)c1ccccc1Cl (stereo not given) | inactive | 
11 | C/C=C(\C)C(=O)O[C@H]1[C@H](O)[C@]2(COC(C)=O)[C@H](O)C[C@]3(C)C(=CCC4[C@@]5(C)CC[C@H](O[C@@H]6O[C@H](C(=O)O)[C@@H](O[C@@H]7O[C@H](CO)[C@@H](O)[C@H](O)[C@H]7O)[C@H](O)[C@H]6O[C@@H]6O[C@H](CO)[C@@H](O)[C@H](O)[C@H]6O)[C@](C)(CO)C5CC[C@]43C)[C@@H]2CC1(C)C (stereo not given in full) |  | 5.46% [at 11.6 µM] (inactive)
12 | CC1=CCC2C(C)(CO)CCCC2(CO)C1CO (stereo not given) | inactive | 
13 | COc1cccc2c1CCC[C@H]2CN(C)CCc1ccc2ccoc2c1 | inactive | 
14 | COC(=O)CC1(O)C(=O)Nc2ccccc21 (stereo not given) | inactive | 
15 | C=C1CCC2C(C)(C)C(O)CCC2(C)C1CCC(C)CCOC(=O)CCC(=O)O (stereo not given) | inactive | 
16 | CC(=O)O[C@H]1C[C@@H]2[C@]3(CC[C@]4(C)[C@@H](C5(C)CCC(C(C)(C)O)O5)[C@@H](O)C[C@@]24C)C[C@@]32CC[C@H](O[C@@H]3OC[C@@H](O)[C@H](O)[C@H]3O)C(C)(C)[C@H]12 (stereo not given in full) | inactive | 
17 | CCCCS(=O)(=O)Nc1ncnc(OCCOc2ncc(Br)cn2)c1-c1ccc(Br)cc1 | inactive | 
18 | C[C@@H]1O[C@@H](O[C@H]2[C@H](OC(=O)C34CCC(C)(C)CC3C3=CCC5C6(C)CC(O)C(O[C@@H]7O[C@H](CO)[C@@H](O)[C@H](O)[C@H]7O)C(C)(C(=O)O)C6CCC5(C)C3(CO)CC4)O[C@H](C)[C@H](O)[C@@H]2O)[C@H](O)[C@H](O)[C@H]1O[C@@H]1OC[C@@H](O)[C@H](O)[C@H]1O (stereo not given in full) |  | 0.101% [at 11.6 µM] (inactive)
19 | CC1NC(=O)C(Cc2c[nH]c3ccccc23)NC1=O (stereo not given) | inactive | 
20 | CC(=O)c1c(O)cc2cccc3c2c1CC(C)(O)O3 (stereo not given) | inactive | 

Row | SMILES | Potency | activity change, negative = cytotoxicity
21 | CC(C#N)C(C)O[C@@H]1O[C@H](CO)[C@@H](O)[C@H](O)[C@H]1O (stereo not given in full) | inactive | 
22 | CC(C)C(=O)O[C@@H]1[C@@H](O)[C@@H](O[C@H]2O[C@H](CO)[C@@H](O)[C@H](O)[C@H]2O)O[C@H](CO)[C@H]1O | inactive | 
23 | COc1ccccc1CC(C(=O)O)N(C)C(=O)c1ccccc1 (stereo not given) | inactive | 
24 | C/C(=C/CO)CC[C@@H]1[C@@]2(C)CCC[C@](C)(C(=O)O)C2CC[C@@]1(C)O (stereo not given in full) | inactive | 
25 | COc1cc(C(O)C(CO)Oc2ccc(CCCO[C@@H]3O[C@@H](C)[C@H](O)[C@@H](O)[C@H]3O)cc2OC)ccc1O (stereo not given in full) | inactive | 
26 | C[C@@H]1O[C@@H](O[C@H]2[C@H](O[C@H]3[C@H](O[C@H]4CC[C@@]5(C)C(CC[C@]6(C)C5CC=C5[C@@H]7CC(C)(C(=O)O)C[C@@H](O)[C@]7(C)CC[C@]56C)[C@@]4(C)CO)O[C@H](C(=O)O)[C@@H](O)[C@@H]3O)O[C@H](CO)[C@H](O)[C@@H]2O)[C@H](O)[C@H](O)[C@H]1O (stereo not given in full) |  | 6.95% [at 11.6 µM] (inactive)
27 | CC(=O)O[C@H]1[C@H](Oc2ccccc2COC(=O)C2(O)C=CCCC2=O)O[C@H](CO)[C@@H](O)[C@@H]1O (stereo not given in full) | inactive | 
28 | NC(=O)[C@H]1CCCCc2c1[nH]c1ccc(Cl)cc21 | inactive | 
29 | COc1ccc(/C=C/C(=O)O[C@H]2[C@@H]3C=CO[C@@H](O[C@@H]4O[C@H](CO)[C@@H](O)[C@H](O)[C@H]4O)[C@@H]3[C@@]3(CO)O[C@@H]23)cc1O | inactive | 
30 | COc1c(OC2OC(CO)C(O)C(O)C2O)ccc(O)c1C(=O)OCc1ccccc1O[C@@H]1O[C@H](CO)[C@@H](O)[C@H](O)[C@H]1O (stereo not given in full) | inactive | 
31 | CC1CCC2(C)C(CC(O)C(O)C23CO3)C1(C)CCC1=CC(=O)OC1O (stereo not given) | inactive | 
32 | CCC(C)C(N)C1=NC(C(=O)N[C@@H](CC(C)C)C(=O)N[C@H](CCC(=O)O)C(=O)N[C@H](C(=O)N[C@H]2CCCCNC(=O)[C@H](CC(N)=O)NC(=O)[C@@H](CC(=O)O)NC(=O)[C@H](Cc3cnc[nH]3)NC(=O)[C@@H](Cc3ccccc3)NC(=O)[C@H]([C@@H](C)CC)NC(=O)[C@@H](CCCN)NC2=O)[C@@H](C)CC)CS1 (stereo not given in full) (X1-L[dE]IK[dOrn]I[dF]H[dD]N; lactam 4-C) | inactive | 
33 | C[C@@]12C[C@]3(O)O[C@H](O1)[C@]1(COC(=O)c4ccccc4)[C@H]3C[C@@]12O[C@@H]1O[C@H](COC(=O)c2ccccc2)[C@@H](O)[C@H](O)[C@H]1O | inactive | 
34 | C=CC1C(O[C@@H]2O[C@H](CO)[C@@H](O)[C@H](O)[C@H]2O)OC=C(C(=O)OC)C1Cc1nccc2c1[nH]c1ccccc12 (stereo not given in full) | inactive | 
35 | Cc1c(-c2ccnn2C)cc(C(=O)NCc2ccc(S(C)(=O)=O)cn2)c(=O)n1-c1cccc(C(F)(F)F)c1 | inactive | 
36 | CCOc1ccc(C(Nc2ccccn2)c2ccc3ccc(C)nc3c2O)cc1C (stereo not given) | inactive | 
37 | CC(=O)c1c(O)cc2c(c1C)C(=O)CC(O)C2 (stereo not given) | inactive | 
38 | O=C(/C=C/c1ccc(O)cc1)OCC1=CC2OC(=O)C3=CO[C@@H](O[C@@H]4O[C@H](CO)[C@@H](O)[C@H](O)[C@H]4O)[C@H]1[C@@H]32 (stereo not given in full) | inactive | 
39 | CCC1CC2C(C)=CC3CCCCC3C2(C)C2(OC(=O)C(C)(O)OC2=O)O1 (stereo not given) | inactive | 
40 | CC12CCC3C(C)(C)C(O)CCC3(C)C1Cc1c(oc(C(=O)O)cc1=O)O2 (stereo not given) | inactive | 
